High-throughput results from PubChem.
HP1b chromo inh: HP1-beta chromodomain-methylated histone interaction inhibition; P83916; AlphaScreen HP1-beta / biotin-H3K9me3 peptide binding; Potency, µM (doses to about 114 µM), most hits filed as inhibitors; 0.56% of 390,000 active; also: nearly all actives have a fitted effect of over 70% in size
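Compound inhibition of the preformed complex between 50 nM HP1-beta and 50 nM biotinylated H3K9me3 peptide was read by AlphaScreen. Buffer was PBS pH 7.4 with 0.01% Tween-20. Incubations ran 30 min at room temperature, with 10 ug/mL donor/acceptor beads.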
BAZ2B block: blocks human BAZ2B; Q9UIF8; AlphaScreen BAZ2B-H3K14Ac peptide displacement; Potency, µM (titrated, usually from 114 µM), most hits filed as inhibitors; 4.4% of 360,000 active; also: nearly all actives have a fitted effect of over 60% in size
Target sequence (Q9UIF8 whole entry, looked up): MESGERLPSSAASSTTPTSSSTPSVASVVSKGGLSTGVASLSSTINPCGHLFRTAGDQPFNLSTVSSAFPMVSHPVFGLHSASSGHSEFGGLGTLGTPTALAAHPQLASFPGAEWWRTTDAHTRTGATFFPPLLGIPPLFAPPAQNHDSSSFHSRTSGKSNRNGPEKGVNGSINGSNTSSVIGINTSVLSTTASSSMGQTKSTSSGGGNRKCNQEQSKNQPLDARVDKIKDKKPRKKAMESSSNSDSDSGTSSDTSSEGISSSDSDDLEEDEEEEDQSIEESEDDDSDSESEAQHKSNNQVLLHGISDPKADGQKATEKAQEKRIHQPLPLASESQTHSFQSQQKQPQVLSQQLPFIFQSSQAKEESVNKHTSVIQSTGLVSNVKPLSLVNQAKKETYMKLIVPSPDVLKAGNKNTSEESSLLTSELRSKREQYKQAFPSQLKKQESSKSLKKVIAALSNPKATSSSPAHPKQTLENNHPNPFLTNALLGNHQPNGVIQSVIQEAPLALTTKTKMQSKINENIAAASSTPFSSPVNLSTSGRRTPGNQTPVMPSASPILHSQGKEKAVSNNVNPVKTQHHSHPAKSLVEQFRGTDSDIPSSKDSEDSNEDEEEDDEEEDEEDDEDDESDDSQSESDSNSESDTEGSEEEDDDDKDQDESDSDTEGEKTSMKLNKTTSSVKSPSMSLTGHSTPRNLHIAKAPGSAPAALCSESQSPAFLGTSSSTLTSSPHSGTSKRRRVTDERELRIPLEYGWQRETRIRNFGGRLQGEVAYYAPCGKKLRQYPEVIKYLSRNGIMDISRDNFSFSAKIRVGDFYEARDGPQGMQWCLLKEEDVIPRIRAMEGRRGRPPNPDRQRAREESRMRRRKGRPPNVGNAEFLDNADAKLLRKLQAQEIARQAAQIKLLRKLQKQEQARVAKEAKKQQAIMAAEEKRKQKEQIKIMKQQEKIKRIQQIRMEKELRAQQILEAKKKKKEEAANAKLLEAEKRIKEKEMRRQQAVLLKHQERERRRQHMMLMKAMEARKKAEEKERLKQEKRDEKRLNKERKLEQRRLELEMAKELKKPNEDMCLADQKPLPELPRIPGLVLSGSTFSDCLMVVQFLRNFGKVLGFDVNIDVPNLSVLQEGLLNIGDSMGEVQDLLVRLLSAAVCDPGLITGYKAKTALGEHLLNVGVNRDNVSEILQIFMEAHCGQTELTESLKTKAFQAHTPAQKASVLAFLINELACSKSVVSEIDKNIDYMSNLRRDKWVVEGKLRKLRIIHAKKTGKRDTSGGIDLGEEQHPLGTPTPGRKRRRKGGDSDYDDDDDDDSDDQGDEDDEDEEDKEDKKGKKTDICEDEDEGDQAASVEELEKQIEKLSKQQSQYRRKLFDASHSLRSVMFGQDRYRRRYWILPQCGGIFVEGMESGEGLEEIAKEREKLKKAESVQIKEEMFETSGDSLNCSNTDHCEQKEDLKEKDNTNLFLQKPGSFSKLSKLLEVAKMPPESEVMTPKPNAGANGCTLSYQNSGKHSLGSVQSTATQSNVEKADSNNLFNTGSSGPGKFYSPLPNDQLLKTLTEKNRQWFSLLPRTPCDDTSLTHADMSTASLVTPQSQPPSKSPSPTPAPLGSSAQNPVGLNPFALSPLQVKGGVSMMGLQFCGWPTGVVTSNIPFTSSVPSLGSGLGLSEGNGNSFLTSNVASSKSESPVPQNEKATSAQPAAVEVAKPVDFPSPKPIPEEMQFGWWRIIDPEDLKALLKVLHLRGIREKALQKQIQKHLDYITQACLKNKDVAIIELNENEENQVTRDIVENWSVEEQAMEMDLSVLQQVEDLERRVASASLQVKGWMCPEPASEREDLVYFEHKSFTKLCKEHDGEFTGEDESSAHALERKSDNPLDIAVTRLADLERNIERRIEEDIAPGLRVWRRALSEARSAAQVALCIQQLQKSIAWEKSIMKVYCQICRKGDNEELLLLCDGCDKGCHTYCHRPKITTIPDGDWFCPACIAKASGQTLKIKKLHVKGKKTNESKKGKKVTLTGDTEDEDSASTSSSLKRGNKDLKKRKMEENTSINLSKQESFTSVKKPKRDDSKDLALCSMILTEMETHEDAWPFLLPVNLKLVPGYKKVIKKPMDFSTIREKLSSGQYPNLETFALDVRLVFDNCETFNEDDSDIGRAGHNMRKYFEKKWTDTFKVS
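AlphaScreen displacement: compounds (up to 110uM) incubated 30 min at room temperature with a preformed 50 nM BAZ2B/50 nM biotinylated H3K14Ac peptide complex in PBS pH 7.4 with Tween-20. Donor and acceptor beads at 10 ug/mL final added, 20 min light-protected before reading.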
G9a block: G9a (human) methyltransferase inhibition; Q96KQ7; G9a H3K9 monomethylation, AlphaScreen, 2 h; Potency, µM (top dose mostly 102 µM), most hits filed as inhibitors; 8.8% of 350,000 active; AID 504332; also: nearly all actives have a fitted effect of over 75% in size
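Chemiluminescent proximity detection of H3K9 monomethylation, read after 10 min bead incubation in the dark. Reaction: 20 nM G9a, 500 nM biotin-H3K9 peptide, 20 uM SAM cofactor, 2 h, room temperature, following 15 min enzyme-compound preincubation.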
JMJD2A Tudor: inhibitors of human JMJD2A Tudor domain | AID 504339 | Potency, µM (doses to about 114 µM), hits mostly inhibitors | AlphaScreen JMJD2A-Tudor / H3K4me3 peptide binding | 4.4% of 390,000 active; also: nearly all actives have a fitted effect of over 50% in size
Sfp inh: inhibitors of Bacillus subtilis Sfp phosphopantetheinyl transferase; Biochemical Sfp PPTase activity, qHTS; Potency, µM, hits mostly inhibitors; 3.5% of 310,000 active; AID 1490;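 also: the enzyme is Sfp with the accession as filed and its product quenches rhodamine fluorescence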
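Fluorescence-quenching assay: 15 nM Sfp-PPTase preincubated 15 min at room temperature with compound, then 5 uM rhodamine-CoA and 12.5 uM BHQ-2-labelled YbbR peptide added. Fluorescence (ex 525/em 598 nm) read at start and after 30 min; difference gives rate.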
Numbers stand for hits; . = inactive; ? = inconclusive; / = not tested or not shown; [ ] = dose if it differs, or a comment. Most compounds without a hit are left out; they make up all but 12% or so of the library. Calls follow the shape of the dose curve; as a rule, active = well fitted curve in the direction sought with a large enough effect; inconclusive = small, poorly fitted or top-dose-only effect, or another doubt; inactive = no such curve, though single readings can be large; an effect the other way counts as inactive or inconclusive.

SMILES	HP1b chromo inh	BAZ2B block	G9a block	JMJD2A Tudor	Sfp inh
C=C[C@]1(C)C=C2CCC3[C@](C)(CCC[C@@]3(C)C(=O)O)C2CC1 (stereo not given in full)	.	.	.[12.7 µM]	?	/
O=C(Cn1c(=O)n(Cc2ccco2)c(=O)c2oc3ccccc3c21)Nc1ccccc1	.	.	.	.	/
CC1=C/C(=C\c2ccc(Br)o2)C(=O)O1	?	32µM	?	40µM	.
O=C(CCN1C(=O)/C(=C/c2ccc(F)cc2)SC1=S)NNC(=O)c1ccncc1	.	.	.	.	.
CCN(Cc1cccs1)C(=O)CN1CCN(S(=O)(=O)c2ccc3c(c2)OCCCO3)CC1	.	.	45µM	.	/
O=C(Cn1ccc2ccccc2c1=O)NCCC(=O)Nc1cccnc1	.	.	.[2.33 µM]	.	.
CC1(C)CC(=O)c2sc(NS(=O)(=O)c3ccc(F)cc3)nc2C1	.	.	79µM	.	.
Cc1ccc(S(=O)(=O)CCC(=O)Nc2ccc(Br)cc2)cc1	.	.	?	.	.
CCCOc1ccc(Cc2c(COCC)[nH]c(=S)[nH]c2=O)cc1	.	.	45µM	.	.
Cc1cc([N+](=O)[O-])ccc1N	.	.	.	.	/
C=CCNc1nc2c3ccccc3n(C(C)=O)c2s1	.	?	31.6µM	?	79.4µM
COc1cccc(C(=O)NNC(=O)CCN2CCN(c3ccccc3)CC2)c1	.	/	/	.	/
Cc1cc2c(cc1C)CN(c1ccccc1)C2	.	.	7.1µM	?	.
CCOc1cc(/C=C2\N=C(C)OC2=O)cc(Br)c1OCC(=O)OC	.	.	.[12.7 µM]	.	.
Cn1c(=O)c2c(nc(N/N=C/c3ccco3)n2C)n(C)c1=O	.	.	/	.	18µM
CCOc1ccc(OCC)c(S(=O)(=O)N2CCC(C)CC2)c1	.	.	.	.	.
CCOC(=O)c1c(NC(=O)CSc2nncs2)sc(C)c1-c1ccccc1	.	.	?	.	.
Cc1ccc(-c2ccc(/C=C(\C#N)C(N)=S)n2C)cc1	.	?	10µM	?	.
COc1ccc(NCc2nc3ccccc3n2CCOc2ccccc2C)cc1	?	13µM	?	20µM	/
CNc1cccccc1=S	.	10µM	3.5µM	11µM	.
COc1cccc(OC)c1OCCOCCN1CCN(C)CC1	.	.	.[2.33 µM]	.	.
O=C(Nc1ccccc1C(F)(F)F)C1CCN(S(=O)(=O)c2ccccc2)CC1	.	.	.	.	/
Cc1cc(-c2ccc(C)c(S(=O)(=O)N(C(C)C)C3CCCCC3)c2)on1	.	.	.	.	/
Cc1ncc(CSSCc2cnc(C)c(O)c2CO)c(CO)c1O	/	/	.	/	.
COC(=O)C1CCN(CC(=O)N(C)c2c(N)n(Cc3ccccc3)c(=O)[nH]c2=O)CC1	.	.	.[0.501 µM]	.	/
SMILES	HP1b chromo inh	BAZ2B block	G9a block	JMJD2A Tudor	Sfp inh
CNC(=S)N1CCC(Cc2ccccc2)CC1	.	.	.	.	.
Cc1nc(C)c(/C(O)=C/c2nc3ccccc3oc2=O)s1	.	.	?	.	?
CC(=O)Nc1cccc(NC(=O)CSc2nnc(Cc3cccn3C)n2CCc2ccccc2)c1	.	.	50.1µM	.	.
CNc1nc(-c2ccccc2)[n+](-c2ccc(C)cc2)s1	11µM	7.9µM	1.4µM	20µM	3.2µM
Cc1[nH]c2ccc3ccccc3c2c(=O)c1C/C=C/Cl	.	.	.	.	.
Cc1cc(C)n(C(=O)/C=C/c2cccs2)n1	.	56.2µM	.[12.7 µM]	.	.
CC(=O)Nc1ccc(Oc2cc(NC(C)=O)cc([N+](=O)[O-])c2)cc1	?	.	.	18µM	.
COc1ccc(C2C(C#N)=C3NC(=O)c4c(sc5c4CCCCC5)N3C3=C2C(=O)CC(C)(C)C3)cc1 (stereo not given)	?	.	.	.	56.2µM
Cc1ccc(-c2nnc(-c3ccccc3)c(N3CCOCC3)n2)cc1	.	?	.[12.7 µM]	.	.
